Reference: PubChem BioAssay (NCI)
About 83,000 compounds went through this panel and 20% of them were active in at least one assay; those are over-represented in the sample as a whole.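 The endpoint reported here, percent growth, reads 100 for growth as untreated, 0 for no net growth and -100 for all cells dead.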

Legend:
Assay in all cases: NCI-60 one-dose screen, 48 h (100 = growth as untreated, 0 = no growth, -100 = all killed)
Details in all cases: 10 µM unless noted; active = growth percent below 10; inactive = the rest
DU-145 prostate = test system: DU-145 prostate
K-562 leukemia = test system: K-562 leukemia
MALME-3M melanoma = test system: MALME-3M melanoma
MDA-MB-231 breast = test system: MDA-MB-231 breast
RXF 393 renal = test system: RXF 393 renal
SF-268 CNS = test system: SF-268 CNS
SF-295 CNS = test system: SF-295 CNS
SF-539 CNS = test system: SF-539 CNS
UACC-257 melanoma = test system: UACC-257 melanoma
M14 melanoma = test system: M14 melanoma
HCT-15 colon = test system: HCT-15 colon
HT29 colon = test system: HT29 colon
SNB-75 CNS = test system: SNB-75 CNS
U251 CNS = test system: U251 CNS
PC-3 prostate = test system: PC-3 prostate
SK-MEL-5 melanoma = test system: SK-MEL-5 melanoma
UACC-62 melanoma = test system: UACC-62 melanoma
LOX IMVI melanoma = test system: LOX IMVI melanoma
SK-MEL-28 melanoma = test system: SK-MEL-28 melanoma

Measured: growth

COc1cc2ncnc(Nc3ccc(F)c(Cl)c3)c2cc1OCC(=O)N1CCN(c2ccc(F)cc2)CC1
inactive: DU-145 prostate 60.5% | K-562 leukemia 83.6% | MALME-3M melanoma 92.2% | MDA-MB-231 breast 79.3% | RXF 393 renal 103% | SF-268 CNS 79.5% | SF-295 CNS 94.1% | SF-539 CNS 100% | UACC-257 melanoma 114% | M14 melanoma 81.3% | HCT-15 colon 92.7% | HT29 colon 86.7% | SNB-75 CNS 91.2% | U251 CNS 107% | PC-3 prostate 94.6% | SK-MEL-5 melanoma 98.2% | UACC-62 melanoma 87.9% | LOX IMVI melanoma 93.3% | SK-MEL-28 melanoma 98.4%

CCOC(=O)C1=C(c2ccccc2)N=c2s/c(=C/c3ccc(Br)cc3)c(=O)n2C1c1ccc(O)cc1 (stereo unspecified)
inactive: DU-145 prostate 95.5% | K-562 leukemia 77.6% | MALME-3M melanoma 94.3% | MDA-MB-231 breast 81.6% | RXF 393 renal 102% | SF-268 CNS 83.8% | SF-295 CNS 95.6% | SF-539 CNS 97.9% | UACC-257 melanoma 86.9% | M14 melanoma 87.2% | HCT-15 colon 82.3% | HT29 colon 87.6% | SNB-75 CNS 68.7% | U251 CNS 81.1% | PC-3 prostate 64.1% | SK-MEL-5 melanoma 91.9% | UACC-62 melanoma 76.1% | LOX IMVI melanoma 91.7% | SK-MEL-28 melanoma 92.5%

CCOC(=O)c1c(-c2ccc(Cl)cc2)c(C#N)c2c(C#N)c(N)nn2c1N
inactive: DU-145 prostate 74.9% | K-562 leukemia 15.4% | MALME-3M melanoma 72.9% | MDA-MB-231 breast 75.7% | RXF 393 renal 77% | SF-268 CNS 77.3% | SF-295 CNS 57.2% | SF-539 CNS 71.6% | UACC-257 melanoma 60.3% | M14 melanoma 75.5% | HCT-15 colon 47.2% | HT29 colon 49.7% | SNB-75 CNS 79.8% | U251 CNS 66.4% | PC-3 prostate 59.3% | SK-MEL-5 melanoma 52.3% | UACC-62 melanoma 46.4% | LOX IMVI melanoma 65.8% | SK-MEL-28 melanoma 62.6%

Clc1ccc(-c2cn3ccsc3n2)c(Cl)c1Cl
inactive: DU-145 prostate 76.2% | K-562 leukemia 73.1% | MALME-3M melanoma 117% | MDA-MB-231 breast 76.1% | RXF 393 renal 95.2% | SF-268 CNS 102% | SF-295 CNS 91.8% | SF-539 CNS 88% | UACC-257 melanoma 87.7% | M14 melanoma 98.7% | HCT-15 colon 89.5% | HT29 colon 105% | SNB-75 CNS 86.4% | U251 CNS 91% | PC-3 prostate 93.5% | SK-MEL-5 melanoma 79.8% | UACC-62 melanoma 67.7% | LOX IMVI melanoma 80.7% | SK-MEL-28 melanoma 120%
